Reference: ChEMBL document CHEMBL2218924, “A broad activity screen in support of a chemogenomic map for kinase signalling research and drug discovery” (Biochem J, 2013)

What was measured:
[1] = biological target: T1, Rhodopsin kinase GRK7 (Homo sapiens) (UniProt Q8WTQ7); conditions: at 10 µM
T1 sequence (whole entry): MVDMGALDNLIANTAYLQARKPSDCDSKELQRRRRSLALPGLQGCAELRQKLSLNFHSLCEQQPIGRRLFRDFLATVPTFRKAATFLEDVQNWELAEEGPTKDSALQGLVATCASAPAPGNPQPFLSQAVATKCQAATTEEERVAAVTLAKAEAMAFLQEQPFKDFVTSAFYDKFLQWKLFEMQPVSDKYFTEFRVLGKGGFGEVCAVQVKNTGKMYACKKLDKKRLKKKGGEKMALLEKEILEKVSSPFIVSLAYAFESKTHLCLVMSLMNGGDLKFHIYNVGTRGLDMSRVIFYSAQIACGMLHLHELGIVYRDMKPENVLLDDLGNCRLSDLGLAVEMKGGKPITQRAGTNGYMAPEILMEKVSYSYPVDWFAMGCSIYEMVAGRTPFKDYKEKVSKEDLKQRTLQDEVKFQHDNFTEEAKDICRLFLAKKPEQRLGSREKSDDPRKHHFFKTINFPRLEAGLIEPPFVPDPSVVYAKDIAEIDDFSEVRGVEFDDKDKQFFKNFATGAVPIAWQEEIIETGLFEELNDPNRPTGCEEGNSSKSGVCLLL

[2] = biological target: Glycogen synthase kinase-3 alpha (Homo sapiens) (UniProt P49840); conditions: at 1 µM
[3] = biological target: Glycogen synthase kinase-3 alpha (Homo sapiens) (UniProt P49840); conditions: at 10 µM
[4] = biological target: Glycogen synthase kinase-3 beta (Homo sapiens) (UniProt P49841); conditions: at 1 µM
[5] = biological target: Glycogen synthase kinase-3 beta (Homo sapiens) (UniProt P49841); conditions: at 10 µM
[6] = biological target: Homeodomain-interacting protein kinase 1 (Homo sapiens) (UniProt Q86Z02); conditions: at 1 µM
[7] = biological target: Homeodomain-interacting protein kinase 1 (Homo sapiens) (UniProt Q86Z02); conditions: at 10 µM
[8] = biological target: Homeodomain-interacting protein kinase 2 (Homo sapiens) (UniProt Q9H2X6); conditions: at 1 µM
[9] = biological target: Homeodomain-interacting protein kinase 2 (Homo sapiens) (UniProt Q9H2X6); conditions: at 10 µM
[10] = biological target: Homeodomain-interacting protein kinase 3 (Homo sapiens) (UniProt Q9H422); conditions: at 1 µM
[11] = biological target: Homeodomain-interacting protein kinase 3 (Homo sapiens) (UniProt Q9H422); conditions: at 10 µM
[12] = biological target: T2, Serine/threonine-protein kinase haspin (Homo sapiens) (UniProt Q8TF76); conditions: at 1 µM
T2 sequence (whole entry): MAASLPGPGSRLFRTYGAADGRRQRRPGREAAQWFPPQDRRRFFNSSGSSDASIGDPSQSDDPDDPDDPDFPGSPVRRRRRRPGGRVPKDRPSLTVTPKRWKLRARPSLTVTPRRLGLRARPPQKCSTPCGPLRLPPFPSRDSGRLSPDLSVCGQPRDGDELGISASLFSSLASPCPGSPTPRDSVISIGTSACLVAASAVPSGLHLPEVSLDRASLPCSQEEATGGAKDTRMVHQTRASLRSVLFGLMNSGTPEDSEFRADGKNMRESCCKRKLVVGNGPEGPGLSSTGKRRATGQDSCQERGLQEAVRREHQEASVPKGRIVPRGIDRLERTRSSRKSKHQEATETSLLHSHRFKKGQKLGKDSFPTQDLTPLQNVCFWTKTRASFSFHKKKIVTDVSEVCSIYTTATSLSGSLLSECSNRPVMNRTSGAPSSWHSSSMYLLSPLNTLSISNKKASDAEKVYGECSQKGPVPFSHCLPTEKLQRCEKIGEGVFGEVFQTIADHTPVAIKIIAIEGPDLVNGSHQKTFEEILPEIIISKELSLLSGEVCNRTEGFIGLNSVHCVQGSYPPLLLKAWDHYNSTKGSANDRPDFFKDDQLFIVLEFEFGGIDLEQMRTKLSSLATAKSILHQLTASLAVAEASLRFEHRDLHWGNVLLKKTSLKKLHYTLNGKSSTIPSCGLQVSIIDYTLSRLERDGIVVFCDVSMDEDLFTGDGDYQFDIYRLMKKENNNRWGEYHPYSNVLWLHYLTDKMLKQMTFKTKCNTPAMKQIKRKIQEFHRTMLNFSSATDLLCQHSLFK

[13] = biological target: T2, Serine/threonine-protein kinase haspin (Homo sapiens); conditions: at 10 µM
[14] = biological target: Tyrosine-protein kinase HCK (Homo sapiens) (UniProt P08631); conditions: at 1 µM
[15] = biological target: Tyrosine-protein kinase HCK (Homo sapiens) (UniProt P08631); conditions: at 10 µM
[16] = biological target: Tyrosine-protein kinase HCK (Homo sapiens) (UniProt P08631); conditions: at 10 µM; remark: listed apart in the source
[17] = biological target: Insulin-like growth factor 1 receptor (Homo sapiens) (UniProt P08069); conditions: at 1 µM
[18] = biological target: Insulin-like growth factor 1 receptor (Homo sapiens) (UniProt P08069); conditions: at 10 µM
[19] = biological target: T3, Protein kinase C zeta type (Homo sapiens) (UniProt Q05513); conditions: at 10 µM
T3 sequence (whole entry): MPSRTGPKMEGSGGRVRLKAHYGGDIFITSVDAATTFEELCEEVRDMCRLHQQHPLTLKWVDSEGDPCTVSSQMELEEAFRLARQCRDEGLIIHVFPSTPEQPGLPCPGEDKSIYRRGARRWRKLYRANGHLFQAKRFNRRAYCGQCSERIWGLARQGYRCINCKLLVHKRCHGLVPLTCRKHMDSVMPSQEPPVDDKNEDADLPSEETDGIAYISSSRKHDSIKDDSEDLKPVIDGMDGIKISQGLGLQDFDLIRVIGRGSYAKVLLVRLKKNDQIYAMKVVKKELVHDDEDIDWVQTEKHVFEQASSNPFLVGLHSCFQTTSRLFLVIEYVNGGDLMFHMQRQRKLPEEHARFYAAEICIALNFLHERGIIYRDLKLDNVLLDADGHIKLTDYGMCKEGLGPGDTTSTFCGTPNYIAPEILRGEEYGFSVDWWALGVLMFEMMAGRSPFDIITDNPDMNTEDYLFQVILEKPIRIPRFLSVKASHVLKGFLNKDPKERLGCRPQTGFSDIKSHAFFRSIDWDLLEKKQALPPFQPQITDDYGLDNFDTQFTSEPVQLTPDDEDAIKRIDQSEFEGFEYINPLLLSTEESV

[20] = biological target: Tyrosine-protein kinase HCK (Homo sapiens) (UniProt P08631); conditions: at 1 µM; remark: listed apart in the source

Sequence of Insulin-like growth factor 1 receptor (Homo sapiens) (P08069 31-736 limits assumed): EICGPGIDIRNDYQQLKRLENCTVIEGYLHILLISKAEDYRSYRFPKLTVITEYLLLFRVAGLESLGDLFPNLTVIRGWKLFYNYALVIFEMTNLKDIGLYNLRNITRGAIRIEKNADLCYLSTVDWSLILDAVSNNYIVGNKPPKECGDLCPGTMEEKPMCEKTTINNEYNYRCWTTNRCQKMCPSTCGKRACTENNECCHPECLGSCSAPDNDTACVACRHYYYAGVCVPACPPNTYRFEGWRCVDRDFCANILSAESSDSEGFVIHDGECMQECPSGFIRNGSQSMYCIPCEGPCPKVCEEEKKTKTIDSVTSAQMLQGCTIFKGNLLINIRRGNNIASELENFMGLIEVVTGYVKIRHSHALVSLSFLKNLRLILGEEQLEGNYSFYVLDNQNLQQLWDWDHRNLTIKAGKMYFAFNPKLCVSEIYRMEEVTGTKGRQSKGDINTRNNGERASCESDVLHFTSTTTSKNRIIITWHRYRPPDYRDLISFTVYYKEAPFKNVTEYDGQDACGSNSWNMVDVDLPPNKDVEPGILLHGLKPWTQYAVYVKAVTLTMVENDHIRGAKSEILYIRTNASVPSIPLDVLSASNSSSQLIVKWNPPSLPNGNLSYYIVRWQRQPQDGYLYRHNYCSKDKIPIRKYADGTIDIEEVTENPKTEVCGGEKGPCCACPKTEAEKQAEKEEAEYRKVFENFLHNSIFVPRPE
Sequence of Insulin-like growth factor 1 receptor (Homo sapiens) (P08069 741-1367 limits assumed): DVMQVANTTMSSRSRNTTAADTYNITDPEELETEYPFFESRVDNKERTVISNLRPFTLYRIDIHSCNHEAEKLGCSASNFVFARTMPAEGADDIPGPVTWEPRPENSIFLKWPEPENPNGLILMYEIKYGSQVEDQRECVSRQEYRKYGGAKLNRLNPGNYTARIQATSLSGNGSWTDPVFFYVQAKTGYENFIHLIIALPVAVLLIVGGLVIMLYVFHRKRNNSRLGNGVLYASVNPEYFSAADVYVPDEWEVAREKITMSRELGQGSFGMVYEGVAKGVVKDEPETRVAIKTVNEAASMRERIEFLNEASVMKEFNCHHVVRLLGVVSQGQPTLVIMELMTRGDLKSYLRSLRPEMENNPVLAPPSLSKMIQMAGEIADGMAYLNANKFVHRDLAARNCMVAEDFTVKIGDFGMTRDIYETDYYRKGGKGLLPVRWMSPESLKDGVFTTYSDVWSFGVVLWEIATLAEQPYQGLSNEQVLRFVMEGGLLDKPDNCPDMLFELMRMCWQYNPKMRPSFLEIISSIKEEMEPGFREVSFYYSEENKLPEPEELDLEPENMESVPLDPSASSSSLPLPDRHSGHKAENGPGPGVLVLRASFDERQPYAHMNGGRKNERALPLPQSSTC
Sequence of Glycogen synthase kinase-3 alpha (Homo sapiens) (P49840 2-483 limits assumed): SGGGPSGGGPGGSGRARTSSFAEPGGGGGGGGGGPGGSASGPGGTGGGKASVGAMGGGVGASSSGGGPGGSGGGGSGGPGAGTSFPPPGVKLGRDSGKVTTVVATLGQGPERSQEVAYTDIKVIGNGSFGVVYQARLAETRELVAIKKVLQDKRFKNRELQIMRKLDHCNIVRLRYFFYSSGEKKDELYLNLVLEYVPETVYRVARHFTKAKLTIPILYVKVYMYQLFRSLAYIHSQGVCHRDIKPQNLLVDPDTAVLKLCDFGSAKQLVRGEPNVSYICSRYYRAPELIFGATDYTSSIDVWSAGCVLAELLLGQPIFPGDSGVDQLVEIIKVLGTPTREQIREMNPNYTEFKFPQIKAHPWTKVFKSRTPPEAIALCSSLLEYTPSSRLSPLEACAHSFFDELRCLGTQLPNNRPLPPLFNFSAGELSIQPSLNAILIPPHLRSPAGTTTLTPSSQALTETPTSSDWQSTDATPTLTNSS
Sequence of Homeodomain-interacting protein kinase 2 (Homo sapiens) (Q9H2X6 whole entry, looked up): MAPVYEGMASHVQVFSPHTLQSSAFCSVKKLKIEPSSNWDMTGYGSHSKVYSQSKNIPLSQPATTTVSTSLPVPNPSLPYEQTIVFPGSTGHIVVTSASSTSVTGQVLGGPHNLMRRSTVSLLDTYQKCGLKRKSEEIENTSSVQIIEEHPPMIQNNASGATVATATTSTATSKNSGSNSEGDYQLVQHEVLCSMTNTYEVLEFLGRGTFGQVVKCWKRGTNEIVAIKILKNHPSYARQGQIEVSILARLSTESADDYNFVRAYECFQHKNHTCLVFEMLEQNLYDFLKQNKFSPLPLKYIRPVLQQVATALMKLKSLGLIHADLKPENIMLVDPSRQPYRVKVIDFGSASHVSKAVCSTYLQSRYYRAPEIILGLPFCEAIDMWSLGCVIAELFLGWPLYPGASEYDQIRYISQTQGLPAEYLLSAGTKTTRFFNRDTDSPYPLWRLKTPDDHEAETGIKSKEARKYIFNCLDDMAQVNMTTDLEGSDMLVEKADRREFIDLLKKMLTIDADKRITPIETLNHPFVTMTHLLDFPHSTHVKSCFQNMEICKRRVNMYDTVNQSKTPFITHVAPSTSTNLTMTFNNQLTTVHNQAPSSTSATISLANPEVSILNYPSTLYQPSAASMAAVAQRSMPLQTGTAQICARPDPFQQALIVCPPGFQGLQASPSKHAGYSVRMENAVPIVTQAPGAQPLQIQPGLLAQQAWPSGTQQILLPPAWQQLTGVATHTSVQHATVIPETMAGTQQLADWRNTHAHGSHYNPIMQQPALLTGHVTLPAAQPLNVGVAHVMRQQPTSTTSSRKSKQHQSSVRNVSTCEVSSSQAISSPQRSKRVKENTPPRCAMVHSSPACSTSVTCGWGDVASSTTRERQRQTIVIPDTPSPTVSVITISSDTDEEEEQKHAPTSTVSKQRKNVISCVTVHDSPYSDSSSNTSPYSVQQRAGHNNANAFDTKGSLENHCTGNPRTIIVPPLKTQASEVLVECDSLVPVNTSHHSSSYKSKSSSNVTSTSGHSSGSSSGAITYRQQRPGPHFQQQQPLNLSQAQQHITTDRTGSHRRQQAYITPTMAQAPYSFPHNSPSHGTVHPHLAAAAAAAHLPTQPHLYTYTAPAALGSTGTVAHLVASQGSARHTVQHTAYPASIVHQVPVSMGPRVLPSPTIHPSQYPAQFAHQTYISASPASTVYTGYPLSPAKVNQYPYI
Sequence of Glycogen synthase kinase-3 beta (Homo sapiens) (P49841 whole entry, looked up): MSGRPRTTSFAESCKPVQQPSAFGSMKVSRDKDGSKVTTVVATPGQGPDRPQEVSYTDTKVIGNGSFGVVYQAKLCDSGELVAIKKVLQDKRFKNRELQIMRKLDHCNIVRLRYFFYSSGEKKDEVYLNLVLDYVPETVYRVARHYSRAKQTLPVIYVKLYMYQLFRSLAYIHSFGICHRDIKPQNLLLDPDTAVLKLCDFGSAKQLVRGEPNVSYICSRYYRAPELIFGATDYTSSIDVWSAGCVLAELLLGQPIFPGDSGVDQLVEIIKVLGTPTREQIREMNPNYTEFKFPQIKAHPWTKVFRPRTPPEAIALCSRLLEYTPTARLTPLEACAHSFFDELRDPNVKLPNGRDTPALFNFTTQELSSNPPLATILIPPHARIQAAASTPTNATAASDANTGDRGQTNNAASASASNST
Sequence of Homeodomain-interacting protein kinase 3 (Homo sapiens) (Q9H422 whole entry, looked up): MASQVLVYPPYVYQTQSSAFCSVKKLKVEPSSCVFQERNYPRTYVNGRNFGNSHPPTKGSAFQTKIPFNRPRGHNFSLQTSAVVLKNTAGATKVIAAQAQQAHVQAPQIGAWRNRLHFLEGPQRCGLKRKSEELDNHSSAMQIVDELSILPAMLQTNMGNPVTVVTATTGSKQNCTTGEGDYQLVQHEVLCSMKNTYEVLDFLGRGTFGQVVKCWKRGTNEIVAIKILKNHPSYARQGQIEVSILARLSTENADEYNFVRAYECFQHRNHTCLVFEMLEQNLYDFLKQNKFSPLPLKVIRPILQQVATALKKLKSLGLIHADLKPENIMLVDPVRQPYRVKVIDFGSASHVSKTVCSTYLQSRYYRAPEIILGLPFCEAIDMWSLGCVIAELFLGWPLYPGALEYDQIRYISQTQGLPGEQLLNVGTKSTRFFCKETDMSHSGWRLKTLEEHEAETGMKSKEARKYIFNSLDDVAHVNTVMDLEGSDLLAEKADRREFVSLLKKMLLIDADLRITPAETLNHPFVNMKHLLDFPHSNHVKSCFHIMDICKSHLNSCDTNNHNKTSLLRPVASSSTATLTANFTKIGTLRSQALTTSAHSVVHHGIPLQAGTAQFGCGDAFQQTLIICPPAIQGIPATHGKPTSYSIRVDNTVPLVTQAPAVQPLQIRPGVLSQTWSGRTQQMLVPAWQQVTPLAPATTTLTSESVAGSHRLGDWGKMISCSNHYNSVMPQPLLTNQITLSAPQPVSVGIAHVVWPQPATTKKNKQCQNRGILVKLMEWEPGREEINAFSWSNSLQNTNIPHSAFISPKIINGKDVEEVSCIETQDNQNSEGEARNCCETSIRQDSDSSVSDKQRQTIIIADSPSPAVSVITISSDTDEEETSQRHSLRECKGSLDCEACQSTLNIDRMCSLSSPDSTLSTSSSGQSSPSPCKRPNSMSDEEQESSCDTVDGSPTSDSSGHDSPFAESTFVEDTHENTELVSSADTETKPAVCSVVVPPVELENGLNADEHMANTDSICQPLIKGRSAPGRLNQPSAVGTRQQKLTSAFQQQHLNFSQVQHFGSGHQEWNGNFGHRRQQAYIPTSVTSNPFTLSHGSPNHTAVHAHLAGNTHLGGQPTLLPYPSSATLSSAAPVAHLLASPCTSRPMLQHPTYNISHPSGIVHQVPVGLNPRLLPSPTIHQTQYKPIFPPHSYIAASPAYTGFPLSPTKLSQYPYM

SMILES | residual activity [1] [%] | residual activity [2] [%] | residual activity [3] [%] | residual activity [4] [%] | residual activity [5] [%] | residual activity [6] [%] | residual activity [7] [%] | residual activity [8] [%] | residual activity [9] [%] | residual activity [10] [%] | residual activity [11] [%] | residual activity [12] [%] | residual activity [13] [%] | residual activity [14] [%] | residual activity [15] [%] | residual activity [16] [%] | residual activity [17] [%] | residual activity [18] [%] | residual activity [19] [%] | residual activity [20] [%]
CO[C@H]1[C@@H](OC)C[C@H](C)[C@@H](OC)C2=CC(=O)C=C(NC(=O)/C(C)=C/C=C/[C@H](OC)[C@@H](OC(N)=O)/C(C)=C/[C@@H]1C)C2=O | 92 | 100 | 109 | 92 | 104 | 102 | 104 | 108 | 92 | 100 | 105 | 88 | 78 | 78 | 76 | 103 | 137 | 113 | 106 | –
CO[C@H]1C[C@@H]2CC[C@@H](C)[C@@](O)(O2)C(=O)C(=O)N2CCCC[C@H]2C(=O)O[C@H]([C@H](C)C[C@@H]2CC[C@@H](O)[C@H](OC)C2)CC(=O)[C@H](C)/C=C(\C)[C@@H](O)[C@@H](OC)C(=O)[C@H](C)C[C@H](C)/C=C/C=C/C=C/1C | 86 | 117 | 193 | 96 | – | 91 | 101 | 103 | 99 | 91 | 110 | 86 | 106 | 73 | 81 | 87 | 123 | 112 | 112 | 99
Cn1cnc2cc3c(Nc4cccc(Br)c4)ncnc3cc21 | 86 | 103 | 105 | 102 | 82 | 96 | 105 | 102 | 92 | 95 | 95 | 108 | 59 | 52 | 21 | 25 | 145 | 103 | 101 | 51
Oc1ccc(Nc2nc(-c3ccc(Cl)cc3)cs2)cc1 | 103 | 97 | 88 | 131 | 114 | – | 95 | 92 | 89 | 105 | 85 | 88 | 84 | 89 | 69 | 86 | 120 | 101 | 87 | 97
CCN(CC)C(=O)c1ccc(Nc2nc(OCC3CCCCC3)c3nc[nH]c3n2)cc1 | 78 | 72 | 15 | 75 | 26 | – | – | – | 28 | 99 | 62 | – | – | 31 | 5 | 7 | – | – | 95 | 43
N#Cc1cnc2cnc(NCc3cccnc3)cc2c1Nc1ccc(F)c(Cl)c1 | 94 | 46 | 39 | 62 | 42 | – | – | 94 | 84 | – | – | 102 | 67 | 17 | 12 | 91 | 97 | – | 94 | –
Cc1cc(Nc2nc(-c3ccccc3)nc3ccccc23)n[nH]1 | 14 | 9 | 3 | 20 | 10 | 95 | 35 | 64 | 13 | – | – | 103 | 67 | 23 | 4 | 5 | 17 | 1 | 102 | 27
O=C1Nc2ccc(Br)cc2/C1=C\c1cc2c([nH]1)CCCC2 | – | 113 | 122 | – | – | – | 99 | 82 | – | 97 | 76 | – | – | 59 | 52 | – | – | 128 | 102 | –
